MEKK3 PB1 HTS = MEKK3-MEK5 PB1 interaction, increase or decrease; Q99759; bead-based flow cytometry, Alexa488-MEK5 binding to MEKK3; actives lie on both sides; 0 = blocked by unlabeled MEK5, 100 = vehicle; binding response (% of control), % at 10 µM; 1.4% of 290,000 active;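 active = binding response more than 3 SD above or below the average of its plate-row segment, actives on both sides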;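 also: Alexa488 bead fluorescence after subtracting the streptavidin-only scavenger bead signal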
MEKK2 mut-MEK5 = signal of MEK5 binding to mutant human MEKK2 PB1 domain; bead flow cytometry, Alexa488-MEK5 binding to MEKK2 mutant; percent response, % at 10 µM; 0.35% of 290,000 active; AID 1530; in the data active = percent response above about 24%, passing the limit was not always enough
GRK2 inh = blocks RNA aptamer binding to human GRK2; inhibition of aptamer binding, % at 10 µM; 0.59% of 330,000 active; bead flow cytometry, FAM-aptamer displacement from GRK2; P25098; AID 488847;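 active = inhibition of aptamer binding above 40%, roughly 3 SD of noise, on plates passing a quality check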;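 also: median bead fluorescence of bound FAM aptamer so fluorescent compounds give negative values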
MEKK2 WT-MEK5 = raises or lowers MEK5 binding to wildtype human MEKK2 PB1 domain; Q9Y2U5; binding response (% of control), % at 10 µM; bead flow cytometry, Alexa488-MEK5 binding to MEKK2 WT; actives lie on both sides; 1.1% of 290,000 active; in the data active = binding response below about 67% or above about 130%
MEKK2wt confirm = raises or lowers MEK5 binding to wildtype human MEKK2, retest; shares compounds with MEKK3 PB1 HTS; bead flow cytometry, Alexa488-MEK5 binding to MEKK2 WT; actives lie on both sides; binding response (% of control), % at 10 µM; 2.4% of 5,900 active; AID 1892; in the data active = binding response below about 16% or above about 210%; inactive = in between
MEKK2mut-MEK5 = signal of MEK5 binding to mutant human MEKK2, retest; shares compounds with MEKK3 PB1 HTS; bead flow cytometry, Alexa488-MEK5 binding to MEKK2 mutant; percent response, % at 10 µM; 2% of 5,900 active; in the data active = percent response mostly above about 71%, no sharp cut-off; inactive = mostly below about 38%;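 also: higher means compound restores mutant binding toward wildtype level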
MEKK3 confirm = MEKK3-MEK5 PB1 inhibition, single concentration confirmation | shares compounds with MEKK3 PB1 HTS | bead flow cytometry, Alexa488-MEK5 binding to MEKK3; stronger effect = lower value | binding response (% of control), % at 10 µM | 1.8% of 5,900 active | AID 1894;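 active = binding response below 72% of control, or above a set upper limit, though filed actives all read lower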;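 also: 100% = DMSO only wells and 0% = binding blocked by excess unlabeled MEK5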
Starred values were filed as active, the others as inactive; . = no result shown; [ ] = another dose, or the depositor's remark. Compounds with a hit are over-represented: about 2.5% of the library has one in this group of screens.

SMILES	MEKK3 PB1 HTS	MEKK2 mut-MEK5	GRK2 inh	MEKK2 WT-MEK5	MEKK2wt confirm	MEKK2mut-MEK5	MEKK3 confirm
N#CC1=C(N)Oc2c(oc(CO)cc2=O)C1c1ccccc1[N+](=O)[O-] (stereo not drawn)	99.0	3.0	0.0	94.0	.	.	.
COc1ccc(OC)c(-c2cc(C(=O)N3CCN(c4ccccc4)CC3)no2)c1	95.0	-4.0	2.0	96.0	.	.	.
CCc1ccc(-c2nc(CN3CCC(C(=O)N4CCN(c5ccccn5)CC4)CC3)c(C)o2)cc1	.	.	0.0	.	.	.	.
N/C(=N\N=C\c1ccco1)SC1CC(=O)N(c2ccc(C(=O)O)cc2)C1=O (stereo not drawn)	135.0*	5.0	1.0	123.0	110.0	0.0	100.0
CC(C)(C)NC(=O)C(=O)NNC(=O)c1ccco1	91.0	-8.0	0.0	89.0	.	.	.
COC(=O)c1ccc(N2C(=O)Nc3ccccc3N2O)cc1	50.0*[inhibitor]	-31.0	0.0	53.0	99.0	-3.0	103.0
NC1=NC[C@@H](Cc2ccc(O)cc2)N1CCCCC1CCCCC1	106.0	12.0	0.0	134.0*	121.0	8.0	102.0
CN1CCC(NCCC(c2ccc(F)cc2)c2ccc(Cl)cc2)CC1 (stereo not drawn)	4.0*[inhibitor]	-49.0	0.0	10.0*[inhibitor]	150.0	37.0	106.0
Cc1cc(NC(=O)CCCn2cnc([N+](=O)[O-])n2)no1	76.0	-16.0	0.0	75.0	.	.	.
CC(Cc1ccccc1)C(=O)NCc1ccncc1 (stereo not drawn)	102.0	2.0	.	94.0	.	.	.
COc1cccc(-c2nn(C)c3sc(C(=O)NCCCN(C)Cc4ccccc4)cc23)c1	106.0	22.0	0.0	147.0*	146.0	46.0	105.0
Cc1[nH]c2ccccc2c1C(=O)C(=O)NCCC1=CCCCC1	135.0*	0.0	2.0	104.0	98.0	6.0	102.0
CC(C)c1nc2sc3c(=O)n(N)cnc3c2c2c1COC(C)(C)C2	145.0*	0.0	5.0	104.0	120.0	31.0	119.0
C=CCOc1c2ccc(C(=O)NCCc3ccc(C)cc3)cc2nn1C	126.0*	14.0	0.0	123.0	68.0	-14.0	93.0
CC1S/C(=C(\C#N)C(=O)NCc2ccco2)N(Cc2ccco2)C1=O (stereo not drawn)	49.0*[inhibitor]	-34.0	0.0	38.0*[inhibitor]	100.0	1.0	101.0
O=c1[nH]c(Cc2ccccc2)nc2ccccc12	100.0	-11.0	0.0	89.0	.	.	.
COc1ccc(NC(=O)NCCCN2CCN(c3cc(C)ccc3C)CC2)cc1	115.0	25.0*	0.0	135.0*	138.0	25.0	101.0
C/C(CCc1ccc2c(c1)OCO2)=N\NC(=O)c1ccccc1Cl	94.0	-1.0	0.0	96.0	.	.	.
CC1CCCCN1C(=O)CSc1nc2ccccc2[nH]1 (stereo not drawn)	143.0*	6.0	0.0	126.0	107.0	8.0	108.0
O=C(CCCCn1c(=O)c2ccccc2n(CC(=O)Nc2ccc(F)cc2)c1=O)NCc1ccco1	103.0	3.0	0.0	103.0	.	.	.
O=C(COc1ccc(Cl)cc1Br)N1CCN(c2ccccc2)CC1	101.0	5.0	1.0	103.0	.	.	.
C=C(C)c1cccc(C(C)(C)NC(=O)NCc2ccc(OC)cc2)c1	133.0*	0.0	1.0	104.0	104.0	6.0	105.0
Cn1c(=O)[nH]c(=O)c2[nH]c(CN3CCN(Cc4ccccc4)CC3)nc21	102.0	7.0	0.0	103.0	.	.	.
O=C(CSc1ccc(-c2nc3ccccc3[nH]2)cn1)Nc1ccc2c(c1)OCCO2	102.0	0.0	0.0	104.0	.	.	.
Cc1ccc(CNC(=O)C(=O)NCC2OCCN2C(=O)c2ccc(Cl)cc2)cc1 (stereo not drawn)	104.0	2.0	0.0	99.0	.	.	.
Cc1ccccc1C(=O)N(Cc1nc2ccccc2c(=O)[nH]1)C1CCCC1	128.0*	0.0	1.0	113.0	99.0	0.0	102.0
CCN(CC)c1ccc(C=Nc2ccc(N(C)C)cc2)c(O)c1	94.0	79.0*	0.0	-21.0*	100.0	-7.0	101.0
COc1ccc(S(=O)(=O)N2CCCC(C(=O)N3CCCC3)C2)cc1OC (stereo not drawn)	.	.	0.0	.	.	.	.
